Data from PubChem BioAssay (NCI).
The panel holds about 79,000 compounds, 15% with a hit somewhere; the sample as a whole holds those more often. No stated cut-off is given here; in the data, active means growth inhibition above about 70%; inactive means the rest.

What was measured:
[1] = NCI Yeast Anticancer Drug Screen. Data for the rad50 strain (AID 155);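 further: 0% = growth of vehicle-only cultures of the same strain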; details: S. cerevisiae rad50 strain growth inhibition; at 50.0 µM; stronger effect = higher value
Summary of the method: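 Compounds were tested on a yeast strain with an engineered DNA damage repair alteration; the reported value is growth inhibition normalised to vehicle treatment.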

[2] = NCI Yeast Anticancer Drug Screen. Data for the mec2-1 strain (AID 157); details: S. cerevisiae mec2-1 strain, at 50.0 µM, stronger effect = higher value
Summary of the method: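 Test agents were screened against the mec2-1 yeast strain, with defined DNA repair or cell cycle alteration. Growth was scored as inhibition against vehicle-only controls.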

[3] = NCI Yeast Anticancer Drug Screen. Data for the sgs1 mgt1 strain (AID 161);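 further: 0% = growth of cultures given vehicle only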; details: S. cerevisiae sgs1 mgt1 strain, at 50.0 µM, stronger effect = higher value
Summary of the method: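 Test agents were incubated with a DNA-repair-mutant yeast strain. Growth was then read and compared against vehicle-treated controls.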

[4] = NCI Yeast Anticancer Drug Screen. Data for the cln2 rad14 strain (AID 165);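 further: 0% = growth equal to vehicle treated cultures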; details: S. cerevisiae cln2 rad14 strain, at 50.0 µM, stronger effect = higher value
Summary of the method: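 Growth of compound-exposed yeast (cln2 rad14 genotype) measured and expressed as inhibition relative to vehicle.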

[5] = NCI Yeast Anticancer Drug Screen. Data for the bub3 strain (AID 167); details: S. cerevisiae bub3 mutant strain, at 50.0 µM, stronger effect = higher value
Summary of the method: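 Growth of a checkpoint-deficient yeast mutant is measured after compound exposure. Values represent inhibition relative to vehicle.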

[6] = NCI Yeast Anticancer Drug Screen. Data for the mlh1 rad18 strain (AID 175); details: S. cerevisiae mlh1 rad18 strain growth inhibition; at 50.0 µM; stronger effect = higher value
Summary of the method: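 In this whole-cell yeast screen, a strain with altered DNA damage repair is challenged with compound, and its growth is measured against matched vehicle-treated controls.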

Measured: growth inhibition

O=C(O)C(c1ccccc1)C(O)C1CCCC1 (stereo not drawn)
inactive: [1] -2.9% | [2] -11.1% | [3] 1.05% | [4] -10.8% | [5] -7.3% | [6] -4.45%

OCC1CC(O)CN2CCc3c([nH]c4ccccc34)C2C1 (stereo not drawn)
inactive: [1] 4.6% | [2] 3.25% | [3] 11.3% | [4] -5.2% | [5] 0.1% | [6] 2.8%

CC1CCS(=O)(=O)C1 (stereo not drawn)
inactive: [1] -12.8% | [2] -23.1% | [3] -35.9% | [4] 6.8% | [5] -8.4% | [6] -10.1%
